Assay results reported in PubChem BioAssay (EPA / NIEHS).
The source made the active and inactive calls. How the source made its calls: active means hit-call score of the fitted dose curve at least 0.9, where 1 is the maximum; inactive means score below 0.9.

Tests used:
[1] = ATG_GRE_CIS: Attagene CIS-FACTORIAL HepG2 Assay for human Glucocorticoid Response Elements (GRE) (AID 2282947); conditions: HepG2 GRE cis-reporter, Attagene multiplex mRNA; actives raise or lower the signal
Summary of the method: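 Fluorescence intensity of reporter-specific cDNA fragments, separated by capillary electrophoresis, provides the signal. Constructs carry cis-regulating promoters in transiently transfected HepG2 liver cells; 24 h incubation; fitting is bidirectional against DMSO.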

[2] = ATG_ISRE_CIS: Attagene CIS-FACTORIAL HepG2 Assay for human Interferon Regulatory Factor 1 (IRF1) binding to an Interferon-Stimulated Response Element (ISRE) (AID 2282948); conditions: HepG2 ISRE cis-reporter (Attagene), mRNA transcription readout; actives raise or lower the signal
Summary of the method: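 Endogenous transcription factor activity read as reporter transcript abundance via RT-PCR and capillary electrophoresis. HepG2 cells transiently transfected, 24 h chemical exposure. Gain or loss fitted against DMSO baseline.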

[3] = ATG_M_32_CIS: Attagene CIS-FACTORIAL HepG2 Assay for M32 Transcription Factor (Internal Marker) (AID 2282949); conditions: HepG2 Attagene cis-factorial M32 reporter, mRNA; actives raise or lower the signal;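 further: background control marker of the multiplexed CIS panel rather than a real target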
Summary of the method: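 HepG2 transfectants (cis-regulated reporter transcription units) dosed 24 h. Reporter mRNA by RT-PCR plus CE, analysed as gain or loss relative to DMSO.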

[4] = ATG_M_06_CIS: Attagene CIS-FACTORIAL HepG2 Assay for M06 Transcription Factor (Internal Marker) (AID 2282950); conditions: HepG2 Attagene CIS-FACTORIAL M06 internal marker reporter; actives raise or lower the signal
Summary of the method: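 Read-out is fluorescence of labelled reporter cDNA fragments resolved by capillary electrophoresis after RT-PCR. Cells: HepG2 carrying transfected cis-promoter reporter units, treated 24 h. Gain or loss of signal fitted relative to DMSO.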

[5] = target: Hypoxia-inducible factor 1-alpha (Homo sapiens) (UniProt Q16665); assay: ATG_HIF1a_CIS: Attagene CIS-FACTORIAL HepG2 Assay for human Hypoxia Inducible Factor 1 (HIF1A) (AID 2282951); conditions: HepG2 Attagene cis-factorial HIF1a reporter transcription; actives raise or lower the signal
Summary of the method: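 HepG2 cells transiently transfected with multiplexed cis-promoter reporter units; reporter mRNA read 24 h after dosing by RT-PCR, 6-FAM primer-extension labelling, HpaI digestion and capillary electrophoresis. Bidirectional fit versus DMSO baseline.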

[6] = target: Hepatocyte nuclear factor 6 (Homo sapiens) (UniProt Q9UBC0); assay: ATG_HNF6_CIS: Attagene CIS-FACTORIAL HepG2 Assay for human Hepatocyte Nuclear Factor 6 (HNF6) (AID 2282952); conditions: HepG2 Attagene cis-factorial HNF6 reporter transcription; actives raise or lower the signal
Summary of the method: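 Twenty-four-hour chemical treatment of reporter-transfected HepG2 cells precedes RNA isolation, DNase-treated reverse transcription and PCR of reporter sequences. Labelled fragments are sized by capillary electrophoresis and fitted bidirectionally versus DMSO.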

[7] = target: Heat shock factor protein 1 (Homo sapiens) (UniProt Q00613); assay: ATG_HSE_CIS: Attagene CIS-FACTORIAL HepG2 Assay for human Heat Shock Transcription Factor 1 (HSE) (AID 2282953); conditions: HepG2 HSE cis-reporter, Attagene RNA transcription; actives raise or lower the signal
Summary of the method: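 HepG2, transient MRTU transfection, cis-promoter reporters (endogenous TF activity). 24 h compound. RNA → oligo(dT) RT → PCR → 6-FAM primer extension → HpaI cut → CE. Bidirectional fit vs DMSO.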

[8] = ATG_MRE_CIS: Attagene CIS-FACTORIAL HepG2 Assay for human Metal Responsive Element (MRE) (AID 2282954); conditions: HepG2 MRE cis-reporter transcription, Attagene multiplex; actives raise or lower the signal
Summary of the method: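 Measured here is mRNA induction from an MRE cis-element reporter in HepG2 after 24 h, quantified by fluorescence of labelled RT-PCR products on capillary electrophoresis; gain- and loss-of-signal fits use DMSO as baseline.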

[9] = ATG_PBREM_CIS: Attagene CIS-FACTORIAL HepG2 Assay for human Phenobarbital-responsive Enhancer Module (PBREM) (AID 2282955); conditions: HepG2 PBREM cis-reporter, Attagene multiplexed transcription; actives raise or lower the signal
Summary of the method: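 HepG2 cells transiently transfected with multiple cis-regulated reporter transcription units; endogenous factor activity at the PBREM element measured as reporter mRNA 24 h after dosing, via RT-PCR and capillary electrophoresis of fluorescent fragments; bidirectional fitting versus DMSO.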

Measured: AC50

Chain of Hepatocyte nuclear factor 6 (Homo sapiens) (Q9UBC0 whole entry, looked up, the tested form may be a part): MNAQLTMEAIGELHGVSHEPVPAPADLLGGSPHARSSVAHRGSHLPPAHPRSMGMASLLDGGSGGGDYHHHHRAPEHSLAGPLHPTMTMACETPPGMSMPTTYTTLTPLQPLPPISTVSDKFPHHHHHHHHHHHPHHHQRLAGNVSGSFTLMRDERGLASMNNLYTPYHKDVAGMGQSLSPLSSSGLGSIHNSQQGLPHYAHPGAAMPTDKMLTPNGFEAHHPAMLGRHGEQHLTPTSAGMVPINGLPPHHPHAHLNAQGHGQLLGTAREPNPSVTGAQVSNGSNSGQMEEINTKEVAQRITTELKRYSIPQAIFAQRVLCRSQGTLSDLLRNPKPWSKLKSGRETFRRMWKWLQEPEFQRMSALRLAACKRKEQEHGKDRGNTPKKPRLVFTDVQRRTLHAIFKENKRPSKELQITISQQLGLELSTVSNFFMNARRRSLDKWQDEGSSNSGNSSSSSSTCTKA
Chain of Heat shock factor protein 1 (Homo sapiens) (Q00613 whole entry, looked up): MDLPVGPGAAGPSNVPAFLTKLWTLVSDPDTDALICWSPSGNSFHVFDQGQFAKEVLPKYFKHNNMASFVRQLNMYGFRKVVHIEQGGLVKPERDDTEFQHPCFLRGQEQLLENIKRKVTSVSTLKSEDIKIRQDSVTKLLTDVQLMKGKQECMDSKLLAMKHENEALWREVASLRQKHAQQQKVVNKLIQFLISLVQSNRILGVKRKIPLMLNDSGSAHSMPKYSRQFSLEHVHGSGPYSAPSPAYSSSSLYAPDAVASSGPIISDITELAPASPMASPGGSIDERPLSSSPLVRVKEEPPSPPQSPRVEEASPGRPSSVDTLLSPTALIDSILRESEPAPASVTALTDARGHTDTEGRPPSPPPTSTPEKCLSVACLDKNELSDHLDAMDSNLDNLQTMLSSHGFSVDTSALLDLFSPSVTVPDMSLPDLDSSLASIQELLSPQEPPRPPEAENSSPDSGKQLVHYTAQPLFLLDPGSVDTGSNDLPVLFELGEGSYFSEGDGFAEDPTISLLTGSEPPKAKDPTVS
Chain of Hypoxia-inducible factor 1-alpha (Homo sapiens) (Q16665 whole entry, looked up): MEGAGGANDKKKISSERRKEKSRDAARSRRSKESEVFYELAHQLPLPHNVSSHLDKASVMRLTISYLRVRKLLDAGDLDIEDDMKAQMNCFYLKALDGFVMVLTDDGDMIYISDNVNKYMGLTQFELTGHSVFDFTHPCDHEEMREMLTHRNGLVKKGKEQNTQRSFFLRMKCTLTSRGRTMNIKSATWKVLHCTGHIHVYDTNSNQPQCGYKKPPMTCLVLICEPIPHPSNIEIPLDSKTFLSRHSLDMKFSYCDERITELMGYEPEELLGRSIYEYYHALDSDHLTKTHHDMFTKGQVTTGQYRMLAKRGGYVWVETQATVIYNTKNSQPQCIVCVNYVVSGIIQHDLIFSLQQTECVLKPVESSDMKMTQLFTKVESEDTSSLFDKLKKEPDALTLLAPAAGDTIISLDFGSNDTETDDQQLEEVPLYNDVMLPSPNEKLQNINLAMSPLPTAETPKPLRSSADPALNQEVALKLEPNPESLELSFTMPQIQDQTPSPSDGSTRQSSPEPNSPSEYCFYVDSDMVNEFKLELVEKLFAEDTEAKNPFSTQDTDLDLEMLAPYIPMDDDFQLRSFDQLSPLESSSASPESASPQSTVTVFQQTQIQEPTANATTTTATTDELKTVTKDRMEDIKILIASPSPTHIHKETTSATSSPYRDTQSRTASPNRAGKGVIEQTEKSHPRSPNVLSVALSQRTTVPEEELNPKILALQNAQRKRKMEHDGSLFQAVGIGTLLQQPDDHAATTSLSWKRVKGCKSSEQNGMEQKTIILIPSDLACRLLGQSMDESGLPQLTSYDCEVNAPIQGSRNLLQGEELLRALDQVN

OCCNCc1ccccc1
not listed: [9]
inactive: all other assays above

CCC(CO)CO
not listed: [9]
inactive: all other assays above

C=CC(C)(C)C
inactive: all assays above

CCC(C)OC(=O)c1ccc(O)cc1 (stereo not given)
inactive: all assays above

O=C(Nc1ccccc1)c1ccccc1O
inactive: all assays above

COc1ccc(C(Cl)=C(c2ccc(OC)cc2)c2ccc(OC)cc2)cc1
inactive: all assays above

CC(=O)c1ccc2c(c1)CCCC2
inactive: all assays above

CC(C)c1ccc2cc(C(C)C)ccc2c1
not listed: [9]
inactive: all other assays above

CCc1ccc2c(c1)C(=O)c1ccccc1C2=O
inactive: all assays above

Cc1cc(C)c(C(=O)O)c(C)c1
inactive: all assays above

CN(C)CCCN(C)C
inactive: all assays above

CC(C)(Oc1ccc(C2CC2(Cl)Cl)cc1)C(=O)O (stereo not given)
inactive: all assays above

NC(CO)(CO)CO
not listed: [9]
inactive: all other assays above

O=C(OCC1CCC2OC2C1)C1CCC2OC2C1 (stereo not given)
not listed: [9]
inactive: all other assays above

CC1=NC(C)OC1C (stereo not given)
active: [2] 100 µM | [7] 160 µM
not listed: [9]
inactive: all other assays above

CCCCC/C=C\CCC=O
not listed: [9]
inactive: all other assays above

C=C(C)c1cccc(C(C)(C)N=C=O)c1
inactive: all assays above

O=C1CCCC1
not listed: [9]
inactive: all other assays above

C=CCOCC(O)CCl (stereo not given)
not listed: [9]
inactive: all other assays above

COCc1c(C(C)C)nc(C(C)C)c(/C=C/[C@@H](O)C[C@@H](O)CC(=O)O)c1-c1ccc(F)cc1
active: [8] 12.4 µM
not listed: [9]
inactive: all other assays above

Cc1ccc(C(C)c2ccc(C)c(C)c2)cc1C
active: [1] 24.8 µM | [5] 26.1 µM | [7] 100 µM | [8] 181 µM
inactive: all other assays above

CC(C)(C)C1CCCCC1=O (stereo not given)
inactive: all assays above

O=C(Nc1ccccc1SSc1ccccc1NC(=O)c1ccccc1)c1ccccc1
active: [7] 47.1 µM
inactive: all other assays above

CCOCC(=O)O
inactive: all assays above

C[Si](C)(CCCN)O[Si](C)(C)CCCN
inactive: all assays above

O=C(O)CCCCCCCCCC(=O)O
not listed: [9]
inactive: all other assays above

NCCCN1CCN(CCCN)CC1
inactive: all assays above

OC1CCCCCCCCCCC1
active: [8] 100 µM
inactive: all other assays above

O=C1c2ccccc2C(=O)C1c1nc2ccccc2c(Br)c1O
active: [5] 4.92 µM
not listed: [9]
inactive: all other assays above

CN(C)c1ccc(N=Nc2ccccc2C(=O)O)cc1
active: [2] 58.1 µM | [5] 17.9 µM | [7] 56.5 µM | [8] 43.9 µM
inactive: all other assays above

CCCCCCCOC(=O)CCC
not listed: [9]
inactive: all other assays above

O=c1[nH]nc(-c2ccc([N+](=O)[O-])o2)o1
inactive: all assays above

Cc1cccc(OCCOc2cccc(C)c2)c1
inactive: all assays above

CCO[Si](C)(OCC)OCC
inactive: all assays above

C=CC(=O)OCCOC(=O)C=C
active: [2] 25.6 µM | [8] 27.5 µM
inactive: all other assays above

Nc1ccc2cc3ccccc3cc2c1
inactive: all assays above

Cc1ccccc1C
not listed: [9]
inactive: all other assays above

CC(CC=O)CCCC(C)(C)O (stereo not given)
not listed: [9]
inactive: all other assays above

CC(=O)Nc1ccc2c(c1)Cc1cc(NC(C)=O)ccc1-2
inactive: all assays above

CC(=O)C=CC1C(C)=CCC(C)C1(C)C (stereo not given)
inactive: all assays above

O=C(c1ccccc1)c1ccc(O)c(O)c1O
active: [5] 61.2 µM
not listed: [7] | [9]
inactive: all other assays above

Nc1ccc(N=Nc2ccccc2)c(N)n1
active: [8] 69.9 µM
not listed: [5]
inactive: all other assays above

CCCCCC/C=C/C=O
not listed: [7]
inactive: all other assays above

CC1(C)[C@H]2CC[C@]1(C)C(=O)C2
not listed: [6]
inactive: all other assays above

CCCCCCCCCCCCCCCCCC#N
not listed: [7] | [9]
inactive: all other assays above

CCCNC(=O)NS(=O)(=O)c1ccc(Cl)cc1
not listed: [6] | [9]
inactive: all other assays above

CC(C)c1ccc(C#N)cc1
not listed: [7]
inactive: all other assays above

CN1C(=O)N(C)C(O)C1O (stereo not given)
not listed: [7]
inactive: all other assays above

O=C(O)CCCC[C@@H]1SC[C@@H]2NC(=O)N[C@@H]21
not listed: [5]
inactive: all other assays above

ON(Cc1ccccc1)Cc1ccccc1
not listed: [6] | [7]
inactive: all other assays above

COC(=O)/C=C\C(=O)O
not listed: [7] | [9]
inactive: all other assays above

Cn1c([N+](=O)[O-])cnc1COC(N)=O
not listed: [5]
inactive: all other assays above

c1ccc2c(c1)ccc1ncccc12
active: [2] 150 µM
not listed: [6]
inactive: all other assays above

O=C(O)c1ccccc1Nc1cccc(C(F)(F)F)c1
active: [8] 100 µM
not listed: [5] | [7]
inactive: all other assays above

CCOC(=O)c1ccc(N(C)C)cc1
not listed: [7]
inactive: all other assays above

C[C@]12C=CC(=O)C=C1CC[C@@H]1[C@@H]2[C@@H](O)C[C@@]2(C)[C@H]1CC[C@]2(O)C(=O)CO
active: [1] 0.394 µM
not listed: [5] | [9]
inactive: all other assays above

CC(=O)OCC(=O)[C@@]12N=C(C)O[C@@H]1C[C@H]1[C@@H]3CCC4=CC(=O)C=C[C@]4(C)[C@H]3[C@@H](O)C[C@@]12C
active: [1] 0.189 µM
inactive: all other assays above
